The structures appear in SMILES notation. “And” between values parts separate entries of the source, which are not always exact repeats. Identical values can stand only once. The whole screen tested about 16,000 compounds, of which about 2,600 (16%) were called active. Not shown: some 20% with an inconclusive outcome. Calls follow the shape of the dose curve; as a rule, active = well fitted curve in the direction sought with a large enough effect; inconclusive = small, poorly fitted or top-dose-only effect, or effect the other way; inactive = no such curve, though single readings can be large or run the other way. The list is a sample of the results. More than one record can exist for a structure, and the calls need not agree.
% is scaled to controls: 0 for no effect and ±100 for the full control effect.

The target in the assay is Cytochrome P450 2D6 (Homo sapiens) (UniProt P10635). Description: Cytochrome panel assay with activity outcomes. The note with it: recombinant CYP, pro-luciferin dealkylation, luminescence, p450-cyp2d6; series mostly up to 57.1 µM.
Cytochrome P450 2D6 (Homo sapiens), sequence (P10635 whole entry, looked up): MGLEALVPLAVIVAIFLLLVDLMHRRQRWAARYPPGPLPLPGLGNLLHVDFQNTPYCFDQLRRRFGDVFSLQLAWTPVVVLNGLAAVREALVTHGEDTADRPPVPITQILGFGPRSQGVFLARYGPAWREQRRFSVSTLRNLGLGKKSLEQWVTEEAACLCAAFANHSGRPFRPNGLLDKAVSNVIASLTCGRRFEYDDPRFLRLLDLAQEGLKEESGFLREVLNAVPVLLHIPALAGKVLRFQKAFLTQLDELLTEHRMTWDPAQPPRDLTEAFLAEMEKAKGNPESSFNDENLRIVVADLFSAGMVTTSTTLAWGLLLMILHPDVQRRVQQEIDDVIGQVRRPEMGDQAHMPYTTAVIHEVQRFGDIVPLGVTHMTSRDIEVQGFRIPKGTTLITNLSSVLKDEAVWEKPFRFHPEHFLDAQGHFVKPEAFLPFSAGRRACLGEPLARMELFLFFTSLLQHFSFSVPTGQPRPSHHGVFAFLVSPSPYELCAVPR
For the molecule `CCN1CCN(C(=O)N[C@H](C(=O)N[C@@H]2C(=O)N3C(C(=O)O)=C(CSc4nnnn4C)CS[C@@H]23)c2ccc(O)cc2)C(=O)C1=O`, the activity, negative = inhibition was 1.55% [at 25.6 µM] (inactive).
By AC50 is commonly meant the concentration at which the activity in the assay is half-maximal. In the case of `Clc1ccccc1C(Nc1cnccn1)Nc1cnccn1`, the activity, negative = inhibition is 10.1% [at 11.4 µM] (inactive).
Consider `O=C(CN1CCN(c2ccc(Cl)cc2)CC1)Nc1ccc(F)c(F)c1`, for which the AC50 is 3.55 µM (active).
On the same count and under the same terms, under `COC(=O)COc1ccc2c(-c3cccc([N+](=O)[O-])c3)cc(=O)oc2c1` stands “inactive”; under `COc1cc2nc(N3CCN(C(=O)c4ccco4)CC3)nc(N)c2cc1OC`, “inactive”.
Take `COc1ccc(NC(=O)N2CC[C@@]3(CCCN(C(=O)c4cc(C(F)(F)F)cc(C(F)(F)F)c4)C3)C2)cc1`: the AC50 result was “inactive”.
For `COc1ccc(CNc2nc(-c3ccc(C(=O)N(C)C)cc3)nc3ccccc23)c(OC)c1`, the AC50 result is “inactive”.
`N=C(N)SCCCN`: the activity, negative = inhibition was -11.8% [at 11.4 µM] (inactive).
As for `CC1=C(\C=C/C(C)=C/C=C\C(C)=C\C(=O)O)C(C)(C)CCC1`, the AC50 entry was “inactive and 2 µM (active)”.
On to `Cc1ccc(/C=N/NC(=O)CSc2nc3nc(C)cc(C)n3n2)cc1`, for which the AC50 entry is “inactive”.
With `N#CC(C#N)=C(N)/C(C#N)=C/c1ccc(O)cc1`, the AC50 result is “inactive”.
Still for that read-out and setting: the result for `c1ccc2c(N3CCNCC3)nc(-c3ccc4c(c3)OCO4)nc2c1` reads 3.16 µM (active); that for `COC(=O)c1cnn(C(=O)c2ccccc2Br)c1N`, “inactive”.
As for `CCC1C(=O)N=C(SCC(=O)Nc2ccc(C(=O)OC)cc2)NC1=O` (centres undefined), the AC50 result was “inactive”.
Take `COc1cccc(C(CC(=O)Nc2cccc3ccccc23)NC(=O)c2ccccc2)c1` (centres undefined): the AC50 result is “inactive”.
On the same count and under the same terms, under `COC(=O)c1cnn(C(=O)c2cc(OC)ccc2Br)c1N` stands “inactive”.
On to `COC(=O)CN(c1ccc(OC)cc1)S(=O)(=O)c1c(C)noc1C`, for which the AC50 result was “inactive”.
Same read-out and setting: the result for `N#Cc1cccc(-c2nc3cnc(Oc4cccc(Cl)c4)nc3n(C3CC3)c2=O)c1` reads “inactive”; that for `CCn1c(=N)c(S(=O)(=O)c2ccc(F)cc2)cc2c(=O)n3ccccc3nc21`, 0.794 µM (active).
As for `O=C(Oc1cccc(Br)c1)c1cccnc1`, the AC50 result is “inactive”.
In the case of `CN(Cc1ccco1)c1ncnc2ccc(-c3ccc4c(c3)OCO4)cc12`, the AC50 was 1.58 µM (active).
Turning to `Cc1nn2c(C)nc3sc4c(c3c2nc1=O)CC(C)(C)OC4`, the AC50 result was “inactive”.
With `Clc1ccc(/C=N/c2c(-c3ccc(Cl)cc3)nc3n2CCS3)cc1`, the AC50 entry is “inactive”.
`COC(=O)c1c(C)[nH]c(C)c1C(=O)c1ccccc1Cc1ccccc1`: the AC50 entry was “inactive”.
Still for that read-out and setting: under `O=S(=O)(c1ccccc1)N1CCC2(CCCN(c3ncccn3)C2)CC1` stands 12.6 µM (active).
`Fc1cc2nc(-c3ccncc3)[nH]c2cc1F`: the AC50 was 12.6 µM (active).
For `Cc1cc(NC(=O)COC(=O)c2ccc(S(=O)(=O)N3CCCc4ccccc43)cc2)no1`, the AC50 entry was “inactive”.
On to `Cc1cc(C)nc(SCCc2cccc[n+]2C)n1`, for which the activity, negative = inhibition was -2.83% [at 11.4 µM] (inactive).
As to `Nc1cc(Cl)nc(N/N=C/c2ccccc2[N+](=O)[O-])n1`, the AC50 entry is “inactive”.
For the molecule `CSc1nnc(-c2sccc2OCc2ccccc2)n1C`, the AC50 result was “inactive”.
The same measure, in the same setting: the result for `CCN(C1CCCCC1)S(=O)(=O)c1ccc(S(=O)(=O)NCc2ccncc2)cc1` reads 7.94 µM (active); that for `CN(Cc1ccco1)c1cc(-c2cccnc2)ncn1`, “inactive”.
As to `CCOc1ccccc1Oc1coc2cc(OC)ccc2c1=O`, the concentration at half-maximal activity (AC50) is 0.501 µM (active).
Still for that read-out and setting: under `O=C(O)c1ccccc1-c1ccc(/C=c2\sc3nc4cc(Br)cnc4n3c2=O)o1` stands “inactive”; under `Cc1ccccc1-c1ccc2ncnc(N3CCNCC3)c2c1`, “inactive”.
Turning to `COc1ccc(NC(=O)N2CCC3(CC2)CCN(C(=O)c2csnn2)CC3)cc1`, the AC50 entry was “inactive”.
Regarding `CCCC(=O)Nc1nc(C(=O)OCC)cs1`, the AC50 entry was “inactive”.
As for `CN(C)C(=O)c1ccc(-c2cncnc2NCCN2CCOCC2)cc1`, the AC50 entry was “inactive”.
Turning to `O=C1Nc2cc(C(=O)N3CCOCC3)ccc2SC1N1CCOCC1` (centres undefined), the AC50 result was “inactive”.
On to `O=C1CCCC=C1[C@@H](O)COCc1ccccc1`, for which the activity, negative = inhibition was -20.2% [at 11.4 µM] (inactive).
Take `C/C(=N\NC(=O)Cc1ccc(Cl)cc1)c1ccccn1`: the AC50 result is “inactive”.
Consider `Cc1cc(=O)c2cc(Cl)ccc2[nH]1`, for which the AC50 entry was “inactive”.
On the same count and under the same terms, the result for `Cc1ccccc1-c1nc(-c2ccc(NC(=O)c3cccs3)cc2)no1` reads “inactive”; that for `COc1cccc(C(c2c(C)[nH]n(-c3ccccc3)c2=O)c2c(C)[nH]n(-c3ccccc3)c2=O)c1O`, “inactive”.
Take `CCCOc1ccc(C(=O)NNC(=S)NC(=O)CC)cc1`: the AC50 entry was “inactive”.
Consider `Cc1noc(NS(=O)(=O)c2ccc(NC(=O)c3ccc(Br)o3)cc2)c1C`, for which the AC50 entry was “inactive”.
Consider `C=C(C)C(=O)N1CC2(CC(c3cccc(NC(=O)c4ccccc4)c3)=NO2)C[C@@H]1C(N)=O` (some centres undefined), for which the AC50 result was “inactive”.
On to `CCOc1ccc(C(C)=O)cc1N1C(=O)C2C(C1=O)C1C=CC2C12CC2` (centres undefined), for which the AC50 entry was “inactive”.
As to `C[C@@](N)(C(=O)O)c1ccc(P(=O)(O)O)cc1`, the AC50 entry was “inactive”.
Regarding `COc1ccc(COC(=O)N/N=C2/C[C@@H](O)[C@@H](O)[C@@H]3[C@@H]4C(=O)N([C@@H](C)c5ccccc5)C(=O)[C@H]4CC[C@H]23)cc1`, the activity, negative = inhibition was -3.9% [at 11.4 µM] (inactive).
Consider `CS(=O)(=O)N1CCC2(CC1)CN(C(=O)Nc1cccc(C#N)c1)C2`, for which the AC50 result was “inactive”.
In the case of `COC(=O)c1sccc1NC(=O)CSc1ccccc1NS(=O)(=O)c1ccc(Cl)cc1`, the AC50 result is “inactive”.
`CC1=CC(=O)CC(C)(C)[C@]1(O)/C=C\C(C)=C\C(=O)O`: the activity, negative = inhibition is 11.4% [at 11.4 µM] (inactive).
Still for that read-out and setting: under `CC(C)=CCC/C(C)=C/CO/N=C1/[C@H]2O[C@@H]2[C@@H](O)[C@H]2[C@H]1CCn1c(=O)n(Cc3cc4c(cc3Cl)OCO4)c(=O)n12` stands -10.5% [at 11.4 µM] (inactive).
As for `O=C(CN1C(=O)c2ccccc2C1=O)NC1(C(=O)O)CCCC1`, the activity, negative = inhibition is 2.83% [at 11.4 µM] (inactive).
As to `Nc1nc(N)[n+]([O-])c(N)c1NCO`, the activity, negative = inhibition is -8.44% [at 11.4 µM] (inactive).
`COc1ccc2c(Cl)cc(NC(=S)Nc3ccccc3)nc2c1`: the activity, negative = inhibition is -18.8% [at 11.4 µM] (inactive).
For the molecule `O=C(C1CCN(S(=O)(=O)N2CCOCC2)CC1)N1CCN(Cc2ccccc2)CC1`, the AC50 entry is “inactive”.
With `CCCC(=O)Nc1c(C)n[nH]c1C`, the AC50 result was “inactive”.
As for `O=C1C(O)=C(O)C(=O)C(O)=C1O`, the AC50 entry is “inactive”.
On to `N=C(N)[C@H](N=Nc1ccccc1)C(N)=O`, for which the activity, negative = inhibition was 4.09% [at 11.4 µM] (inactive).
In the case of `O=C(OCC1CC(c2ccccc2)=NO1)c1ccc(Cl)cc1` (centres undefined), the AC50 result is “inactive”.
As for `CCOC(=O)c1c(C)[nH]c2ccc3c(c12)CN1CCc2cc(OC)ccc2[C@@H]1O3`, the AC50 entry is “inactive”.
Take `C=C(CC)C(=O)c1ccc(OCC(=O)O)c(Cl)c1Cl`: the AC50 result was “inactive”.
With `O=C1CN(C(=O)c2ccc(Br)o2)C(c2ccc(F)cc2)c2cc(Cl)ccc2N1` (centres undefined), the AC50 entry was “inactive”.
Regarding `COc1cc(NC(=O)c2ccccc2)c(OC)cc1NC(=O)CN1CCN(c2ccccn2)CC1`, the AC50 entry is “inactive”.
Take `O=C(Nc1c(C(=O)N2CCOCC2)cnn1-c1ccccc1)c1ccco1`: the AC50 result was “inactive”.
With `C[C@@H](CN(C)C)CN1c2ccccc2CCc2ccccc21`, the AC50 is 12.6 µM (active) and 5.01 µM (active).
As to `COc1ccc(Br)cc1C(=O)Nc1ccc(Cc2ccncc2)cc1`, the AC50 is 0.0398 µM (active).
Consider `CC(C)NC[C@H](O)c1cc(O)cc(O)c1`, for which the AC50 result is “inactive”.
For `COCCn1c(=O)c(-c2ccccc2)nc2cnc(Oc3ccccc3)nc21`, the AC50 result is “inactive”.
As for `Cc1ccc(C2C(C=Nc3c(C)n(C)n(-c4ccccc4)c3=O)=C(c3ccccc3)Oc3ccccc32)cc1` (centres undefined), the AC50 result was “inactive”.
`COc1cccc(NC(=O)C2c3cc(OC)c(OC)cc3C(=O)N(C)C2c2cccnc2)c1` (centres undefined): the AC50 entry is “inactive”.
`Fc1ccc(CSc2nnc(-c3cc4c(s3)-c3ccccc3CC4)o2)cc1`: the AC50 result was “inactive”.
Regarding `O=C(NCc1ccccc1)C(c1ccc(F)cc1)N(Cc1ccco1)C(=O)c1ccccn1` (centres undefined), the AC50 entry is “inactive”.
Regarding `Cn1c(=O)n(-c2cccc(Cl)c2)c(=O)c2c3c(sc21)COC(C)(C)C3`, the AC50 entry was “inactive”.
With `O=C(NNC(=O)c1ccccc1O)c1ccc(Cl)cc1`, the half-maximal activity concentration (AC50) was 2.82 µM (active).
On the same count and under the same terms, under `CS(=O)(=O)N1CCC2(CC1)CN(C(c1ccccc1)c1ccccc1)C2` stands 2.51 µM (active); under `CCOC(=O)N1CCC(NC(=O)CCC(=O)N2CCOc3ccccc32)CC1`, “inactive”.
For the molecule `COc1cc(NC(=O)C2CCN(S(=O)(=O)c3cccc4nonc34)CC2)cc(OC)c1`, the AC50 was 0.562 µM (active).
On the same count and under the same terms, under `Cc1noc(C)c1-c1cncnc1NCc1ccccc1` stands “inactive”; under `C=C1c2cccc(O)c2C(O)=C2C(=O)[C@@]3(O)C(O)=C(C(N)=O)C(=O)[C@@H](N(C)C)[C@@H]3[C@@H](O)[C@H]12`, “inactive”.
As to `Cc1cccn2c(/C=N/OCc3ccc(F)cc3)c(-c3ccc(Cl)cc3)nc12`, the AC50 result was “inactive”.
Same read-out and setting: the result for `COc1cc(C)nc(N2CCCC(C(=O)Nc3cc(Cl)ccc3OC)C2)n1` (centres undefined) reads “inactive”; that for `FC(F)(F)c1cc(C(F)(F)F)c2ccc(N/N=C/c3cccc(Cl)c3)nc2n1`, “inactive”.
In the case of `COc1cc(N=c2ssnc2Cl)cc(OC)c1OC`, the AC50 was 3.16 µM (active).
With `Cc1cccc(NC(=O)c2ccc([N+](=O)[O-])o2)n1`, the AC50 result was “inactive”.
For the molecule `COc1ccc(OCCSc2ncn[nH]2)cc1`, the AC50 entry is “inactive”.
For the molecule `CCOc1ccc(NC(=O)N2CCC(C(N)=O)(N3CCCCC3)CC2)cc1`, the AC50 result was “inactive”.
Consider `CCCCOc1ccc(OC(=O)c2cccnc2)cc1`, for which the AC50 result is “inactive”.
In the case of `CCC(=O)NC(NCC1CCCO1)C(Cl)(Cl)Cl` (centres undefined), the AC50 result is “inactive”.
Take `CC(C)Cn1c(-c2nn(C)cc2Cl)n[nH]c1=S`: the AC50 result is “inactive”.
Take `COc1cccc2c1OC[C@@H](CO)[C@H]2N(C)C(=O)Nc1ccc(Cl)cc1Cl`: the concentration at half-maximal activity (AC50) is 3.55 µM (active).
`C[n+]1ccccc1/C=N\O`: the AC50 result was “inactive”.
`COC(=O)c1ccccc1OCC(=O)N1CCN(c2ccc(OC)cc2)CC1`: the AC50 entry was “inactive”.
As for `CCn1c(/C=C2/C(=O)N(C)c3ccccc32)nc2ccccc2c1=O`, the AC50 entry is “inactive”.
In the case of `CC1(C)C(=O)NC2=C1C(=O)C(=O)c1ccccc12`, the AC50 was 2.51 µM (active).
Turning to `CCOc1[nH]n(-c2ccc(Cl)cc2)c(=O)c1C=Nc1ccc(O)cc1`, the AC50 entry is “inactive”.
The same measure, in the same setting: the result for `CC1=CC=CN2CC(O)CN=C12` (centres undefined) reads “inactive”.

Source of the values: PubChem BioAssay AID1851 (National Center for Advancing Translational Sciences (NCATS), 2009).
